Seven compounds from PubChem BioAssay (Tox21) can be followed below.

The structures appear in SMILES notation. Where “and” joins values, the source holds several entries; their conditions need not be identical. Identical values can stand only once. Inconclusive results are not listed. Calls of active or inactive are those of the source. Unless noted, the call rests on the fitted dose curve; in most records, active means well fitted curve in the direction sought with a large enough effect in the repeat runs; inconclusive means weak or mixed curves; inactive means no such curve, though single readings can be large; an effect the other way counts as inactive or inconclusive.

The nature of experiment [1]: A CellTox Green Cytotoxicity Assay to monitor cytotoxicity in HepG2 cells - 0 hour (AID 1224882). Further: nearly all actives have a fitted effect of over 35% in size. The essentials:
(§1)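 Continuous culture of HepG2 cells with a membrane-impermeant DNA dye; rising fluorescence marks dead cells. Compound exposure lasted up to 40 h at 37 C, with reads every 8 h from 0 h.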

A short description of experiment [2]: A CellTox Green Cytotoxicity Assay to monitor cytotoxicity in HepG2 cells - 32 hour (AID 1224883). Further: nearly all actives have a fitted effect of over 50% in size. Further: potency means the concentration at half of the fitted maximal effect. The essentials: as §1
Experiment [3] can be described thus: A CellTox Green Cytotoxicity Assay to monitor cytotoxicity in HEK293 cells - 8 hour (AID 1224884). Further: nearly all actives have a fitted effect of over 35% in size. Further: potency means the concentration at half of the fitted maximal effect. The method, boiled down: (§2)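 Each value comes from one timepoint of a single continuous run in which HEK293 cells with CellTox Green were exposed to compound for up to 40 h at 37 C, dye fluorescence rising with cell death.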
Experiment [4] is described as follows: qHTS RealTime-Glo MT Cell Viability Assay in HepG2 cells - 16 hour (AID 1224885). Further: nearly all actives have a fitted effect of over 50% in size. Further: potency means the concentration at half of the fitted maximal effect. The method, boiled down:
(§3)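 Tox21 10K library screened in qHTS format on HepG2 cells carrying RealTime-Glo reagents. Compounds were added after a 5 h preincubation, and the luminescent signal from continuous culture was measured repeatedly during 40 h treatment.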
Background: In qHTS, concentration-response curves come from the screen itself.

Experiment [5] in a line: qHTS RealTime-Glo MT Cell Viability Assay in HEK293 cells - 24 hour (AID 1224886). Further: nearly all actives have a fitted effect of over 50% in size. Further: potency means the concentration at half of the fitted maximal effect. The method, boiled down: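 Luminescence generated by NanoLuc from substrate produced by living HEK293 cells served as the viability signal. Each value reflects the reading at its stated time point during continuous 40 h compound exposure at 37 C.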
Experiment [6] can be described thus: qHTS RealTime-Glo MT Cell Viability Assay in HEK293 cells - 8 hour (AID 1224887). Further: nearly all actives have a fitted effect of over 50% in size. Further: potency means the concentration at half of the fitted maximal effect. The essentials:
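qHTS format; HEK293 cells with NanoLuc/prosubstrate reagent, 37 C/5% CO2 for 5 h pre-dosing; compounds 23 nL in DMSO; luminescence at each time point reflects viable cells.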

Experiment [7] in a line: A CellTox Green Cytotoxicity Assay to monitor cytotoxicity in HEK293 cells - 16 hour (AID 1224888). Further: nearly all actives have a fitted effect of over 35% in size. Further: potency means the concentration at half of the fitted maximal effect. The essentials: as §2
Experiment [8] is described as follows: qHTS RealTime-Glo MT Cell Viability Assay in HepG2 cells - 0 hour (AID 1224889). Further: nearly all actives have a fitted effect of over 50% in size. The essentials:
as §3

Experiment [9] in a line: A CellTox Green Cytotoxicity Assay to monitor cytotoxicity in HepG2 cells - 8 hour (AID 1224890). Further: nearly all actives have a fitted effect of over 45% in size. Further: potency means the concentration at half of the fitted maximal effect. The essentials:
as §1

The nature of experiment [10]: qHTS assay to identify small molecule antagonists of the estrogen receptor alpha (ER-alpha) signaling pathway using the BG1 cell line in the presence of 0.1 nM 17-beta-estradiol - cell viability counter screen (AID 1259241). Further: nearly all actives have a fitted effect of over 40% in size. The essentials: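 Cells were plated and left 24 hr, compounds in DMSO were pinned in, 17beta-estradiol was added to 0.1 nM final, and after 22 hr CellTiter-Fluor reagent was added for 30 min before fluorescence was read.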

A short description of experiment [11]: qHTS assay to identify small molecule antagonists of the androgen receptor (AR) signaling pathway using the MDA cell line in the presence of 0.5 nM R1881 - cell viability counter screen (AID 1259242). Further: nearly all actives have a fitted effect of over 45% in size. The essentials: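 Fluorescence from CellTiter-Fluor, which reports protease activity of live cells, was read 30 min after reagent addition to MDA-kb2 cells that had been incubated 16 hr with compound and 0.5 nM R1881.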

Experiment [12] can be described thus: qHTS assay to identify small molecule phospholipidosis (PLD) inducers (AID 1259344; active means well fitted curve in the direction sought with a large enough effect; an effect the other way counts as inactive or inconclusive). The method, boiled down: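 Fluorescent phospholipid staining (LipidTOX Red) measured by automated microscopy in fixed HepG2 cells after 24 h treatment; nuclei counterstained with Hoechst 33342; amiodarone as reference inducer.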
Experiment [13] is described as follows: qHTS assay to identify small molecule HDAC inhibitors (AID 1259364). Further: top concentration of the series differs between compounds; nearly all actives have a fitted effect of over 45% in size. The method, boiled down:
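Endogenous HDAC class I/II activity was measured in wild-type HCT-116 cells by HDAC-Glo luminescence after 2 h compound treatment.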

Experiment [14] is described as follows: qHTS assay to identify small molecule agonists of the sonic hedgehog signaling (Shh) pathway - cell viability counter screen (AID 1259366). Further: nearly all actives have a fitted effect of over 50% in size. Further: potency means the concentration at half of the fitted maximal effect. The essentials: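 Cells are plated at 2,000 per well and left 4hr at 37C, 5% CO2 before compound addition. After 23hr of treatment, CellTiter-Fluor reagent is added for 1hr at 37C and fluorescence is measured.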
Experiment [15] is described as follows: qHTS assay to identify small molecule antagonists of the sonic hedgehog signaling (Shh) pathway - cell viability counter screen (AID 1259367). Further: nearly all actives have a fitted effect of over 55% in size. The essentials: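 Using CellTiter-Fluor, viability of Gli1-Luc reporter 3T3 cells is read by fluorescence in the wells used for the Shh luciferase assay. Treatment lasts 23 hr with conditioned medium, then reagent 1 hr at 37C.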

Experiment [16] can be described thus: qHTS assay to identify small molecule antagonists of the sonic hedgehog signaling (Shh) pathway (AID 1259369; calls by dose curve; further: nearly all actives have a fitted effect of over 45% in size; further: potency means the concentration at half of the fitted maximal effect). The essentials:
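Screening used 3T3Gli1-Luc cells at 2,000 per well, compounds delivered in DMSO, and conditioned medium as agonist stimulus; plates incubated 24hr at 37 C and 5% CO2 before a 30min luciferase step.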

In experiment [17] the target is Androgen receptor (Homo sapiens) (UniProt P10275). As to the kind of experiment: qHTS assay to identify small molecule antagonists of the androgen receptor (AR) signaling pathway using the MDA cell line in the presence of 0.5 nM R1881 (AID 1259243). Further: nearly all actives have a fitted effect of over 50% in size. Further: potency means the concentration at half of the fitted maximal effect. The essentials: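 Inhibition of R1881 (0.5 nM final) induced reporter signal was measured in human MDA-kb2 cells; note the MMTV promoter also responds to GR. Exposure lasted 16 hr at 37C.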

For experiment [18], the target named is Estrogen receptor (Homo sapiens) (UniProt P03372). The experiment is described as follows: qHTS assay to identify small molecule antagonists of the estrogen receptor alpha (ER-alpha) signaling pathway using the BG1 cell line in the presence of 0.1 nM 17-beta-estradiol (AID 1259244). Further: nearly all actives have a fitted effect of over 50% in size. Further: potency means the concentration at half of the fitted maximal effect. The method, boiled down:
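Quantitative high-throughput screen in VM7Luc4E2 cells: compound plus 0.1 nM E2 (final), 22 h, 37C, 5% CO2; ONE-Glo added, 30 min room temperature, luminescence measured.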

Experiment [19] can be described thus: qHTS assay to identify small molecule HDAC inhibitors - cell viability counter screen (AID 1259365). The method, boiled down: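 Counter screen in wild-type HCT-116 cells: compounds dissolved in DMSO are pin-transferred onto overnight-plated cells and left 2hr at 37C. ATP-based CellTiter-Glo luminescence then measures viable cells.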
The nature of experiment [20]: qHTS assay to identify small molecule agonists of the sonic hedgehog signaling (Shh) pathway (AID 1259368; calls by dose curve;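 further: NIH/3T3-derived 3T3Gli1-Luc cells carrying a stable Gli1-driven firefly luciferase reporter; series mostly up to about 92 µM; nearly all actives have a fitted effect of over 15% in size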). The method, boiled down:
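Luminescent signal was taken as a measure of Gli1-controlled luciferase expression in stably transfected NIH/3T3-derived cells that had been treated for 24 hr with compounds delivered in DMSO.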

Chain of Estrogen receptor (Homo sapiens) (P03372 whole entry, looked up): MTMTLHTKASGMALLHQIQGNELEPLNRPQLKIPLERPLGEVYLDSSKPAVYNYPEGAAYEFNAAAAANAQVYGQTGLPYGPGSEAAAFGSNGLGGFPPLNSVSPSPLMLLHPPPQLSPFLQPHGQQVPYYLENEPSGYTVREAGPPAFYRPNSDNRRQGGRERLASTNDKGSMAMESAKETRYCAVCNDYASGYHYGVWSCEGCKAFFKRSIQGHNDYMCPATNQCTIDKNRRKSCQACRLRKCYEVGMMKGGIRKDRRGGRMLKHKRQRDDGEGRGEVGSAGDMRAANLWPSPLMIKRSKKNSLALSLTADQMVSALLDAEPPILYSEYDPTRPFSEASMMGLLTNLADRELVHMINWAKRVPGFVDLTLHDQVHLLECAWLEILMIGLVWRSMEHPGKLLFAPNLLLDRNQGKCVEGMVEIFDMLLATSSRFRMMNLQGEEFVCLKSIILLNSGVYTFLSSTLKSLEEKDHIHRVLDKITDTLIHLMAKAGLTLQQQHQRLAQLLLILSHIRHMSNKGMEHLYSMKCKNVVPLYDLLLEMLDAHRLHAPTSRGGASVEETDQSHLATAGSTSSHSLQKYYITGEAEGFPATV
Chain of Androgen receptor (Homo sapiens) (P10275 whole entry, looked up): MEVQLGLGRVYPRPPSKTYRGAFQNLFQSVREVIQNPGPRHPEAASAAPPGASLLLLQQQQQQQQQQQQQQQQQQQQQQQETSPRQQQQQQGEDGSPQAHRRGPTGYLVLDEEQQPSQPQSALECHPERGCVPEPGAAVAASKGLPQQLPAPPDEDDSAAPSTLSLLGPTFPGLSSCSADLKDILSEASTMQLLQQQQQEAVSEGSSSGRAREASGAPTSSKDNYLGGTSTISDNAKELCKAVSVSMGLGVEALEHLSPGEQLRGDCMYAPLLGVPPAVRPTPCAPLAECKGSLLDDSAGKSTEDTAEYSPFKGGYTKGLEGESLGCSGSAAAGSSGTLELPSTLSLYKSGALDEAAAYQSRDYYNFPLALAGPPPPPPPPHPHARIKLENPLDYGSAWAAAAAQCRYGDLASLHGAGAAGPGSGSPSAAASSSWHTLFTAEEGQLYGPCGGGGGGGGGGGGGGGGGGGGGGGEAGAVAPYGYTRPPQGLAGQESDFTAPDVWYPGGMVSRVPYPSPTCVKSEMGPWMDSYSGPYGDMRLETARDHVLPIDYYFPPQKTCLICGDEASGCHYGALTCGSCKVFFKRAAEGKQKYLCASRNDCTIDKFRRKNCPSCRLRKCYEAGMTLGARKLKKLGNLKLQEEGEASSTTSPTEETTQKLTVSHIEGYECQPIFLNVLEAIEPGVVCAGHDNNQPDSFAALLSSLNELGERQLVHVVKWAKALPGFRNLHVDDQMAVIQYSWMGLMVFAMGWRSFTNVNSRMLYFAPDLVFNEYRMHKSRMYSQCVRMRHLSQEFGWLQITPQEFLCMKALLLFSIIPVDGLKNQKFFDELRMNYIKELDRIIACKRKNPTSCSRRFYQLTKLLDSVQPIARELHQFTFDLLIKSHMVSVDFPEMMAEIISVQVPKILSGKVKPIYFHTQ

With `NNCCc1ccccc1`, the Potency result in [1], in experiment [2], in experiment [3], in [4], in experiment [5] and in experiment [6] was “inactive” each time. Also, the Potency result in [7], in experiment [8], in experiment [9], in experiment [10], in experiment [11] and in experiment [12] was “inactive” throughout. Besides, the Potency result in [13], in experiment [14], in [15] and in experiment [16] was “inactive” throughout.
In the case of `Cc1cc(OCCOCC[N+](C)(C)Cc2ccccc2)ccc1C(C)(C)CC(C)(C)C`, the Potency result in [1], in experiment [8], in experiment [10], in [12], in [13] and in experiment [19] was “inactive” throughout. For the same compound, the Potency result in [20] is “inactive”. In addition, the Potency was 15.4 µM (active) and 9.52 µM (active) in [2]; 23.9 µM (active) in [3]; 17.3 µM (active) and 21.3 µM (active) in [4]; 12.2 µM (active) and 8.49 µM (active) in experiment [5]; 48.7 µM (active) and 23.9 µM (active) in experiment [6]; 38.7 µM (active) and 23.9 µM (active) in experiment [7]. Further, the Potency is 21.7 µM (active) and 21.3 µM (active) in experiment [9]; 13.6 µM (active) and 13.3 µM (active) in experiment [17]; 60.8 µM (active) and 29.8 µM (active) in experiment [18]; 48.3 µM (active) in experiment [14]; 10.8 µM (active) and 6.68 µM (active) in [16].
With `C1COC(NC(C2CC2)C2CC2)=N1`, the Potency result in experiment [1], in experiment [2], in [3], in [4], in [5] and in experiment [6] was “inactive” throughout. In addition, the Potency entry in [7], in [8], in experiment [9], in experiment [10], in experiment [18] and in experiment [12] was “inactive” in each case. For the same compound, the Potency result in [13], in [14], in experiment [15], in experiment [20] and in [16] was “inactive” each time.
Consider `OCC(CO)N[C@H]1C[C@](O)(CO)[C@@H](O)[C@H](O)[C@H]1O`, for which the Potency result in [1], in [2], in experiment [3], in experiment [4], in experiment [5] and in experiment [6] was “inactive” throughout. Besides, the Potency result in experiment [7], in [8], in experiment [9], in [10], in [17] and in experiment [18] was “inactive” each time. In addition, the Potency entry in experiment [12], in experiment [19], in experiment [14], in experiment [15] and in experiment [16] was “inactive” in each case.
`C/C=C/c1ccc(OCC)c(O)c1`: the Potency result in experiment [1], in experiment [2], in experiment [3], in experiment [4], in [5] and in experiment [6] was “inactive” in each case. Also, the Potency result in [7], in experiment [8], in experiment [9], in experiment [10], in [11] and in experiment [14] was “inactive” each time. The Potency result in experiment [15] and in [16] was “inactive” in each case.
With `c1cnc2cc3c(cc2n1)C1CNCC3C1`, the Potency result in experiment [1], in experiment [2], in [3], in experiment [4], in experiment [5] and in experiment [6] was “inactive” in each case. For the same compound, the Potency entry in [7], in experiment [8], in experiment [9], in experiment [10], in experiment [18] and in [12] was “inactive” each time. Moreover, the Potency entry in [13], in [19], in experiment [14], in experiment [15] and in [16] was “inactive” each time.
As to `CCOc1ccc2c(c1)C(C)=CC(C)(C)N2`, the Potency result in experiment [1], in experiment [2], in experiment [3], in [4], in [5] and in experiment [6] was “inactive” each time. The Potency result in experiment [7], in experiment [8], in [9], in experiment [10], in experiment [18] and in experiment [12] was “inactive” in each case. For the same compound, the Potency result in experiment [14] and in [15] was “inactive” in each case.
